# Measurements published in PubChem BioAssay (NCATS).
# Records with an inconclusive call do not appear. Entries that show only a call come without a potency. Values without a mark were called inactive. Active and inactive are the calls of the source. Calls come from the whole dose curve; tested in HEK293 reporter line.
# Assay: qHTS for Inhibitors of the Functional Ribonucleoprotein Complex (vRNP) of Lassa (LASV) Arenavirus: LASV Primary Screen - GLuc reporter signal (AID 1347082); note: nearly all actives have a fitted effect of over 60% in size
# Details: LASV minigenome vRNP, Gaussia luciferase reporter; series mostly up to 57.5 µM
# Potency is the fitted concentration of half-maximal effect.
SMILES,Potency,"activity change, negative = inhibition"
COC(=O)C1=CO[C@@H](O[C@@H]2O[C@H](CO)[C@@H](O)[C@H](O)[C@H]2O)C2C1CC(O)O[C@H]2C (stereo not given in full),inactive,–
O=C1CC(c2ccc(O[C@@H]3OC(CO)[C@@H](O)C(O)C3O)cc2)Oc2cc(O)ccc21 (stereo not given in full),inactive,–
CC=C(C)C(=O)OC1CCN2CC=C(COC(=O)C(O)(C(C)OC)C(C)(C)O)C12 (stereo not given),inactive,–
O=c1c(O)c(-c2ccccc2O)oc2cc(O)cc(O)c12,inactive,–
CCN(CC)CCNC(=O)c1c(C)[nH]c(C=C2C(=O)Nc3ccc(F)cc32)c1C,44.4 µM (active),–
CSCC[C@@H](N)C(=O)O,inactive,–
COc1c2c(c(OC)c3c1c(=O)c1ccccc1n3C)OCO2,inactive,–
CO[C@H]1C[C@H](O[C@H]2[C@H](C)O[C@@H](O[C@@H]3/C(C)=C/C[C@@H]4C[C@@H](C[C@]5(C=C[C@H](C)[C@@H](C6CCCCC6)O5)O4)OC(=O)[C@@H]4C=C(C)[C@@H](O)[C@H]5OC/C(=C\C=C\[C@@H]3C)[C@]54O)C[C@@H]2OC)O[C@@H](C)[C@@H]1O,inactive,–
COc1ccc(CC2c3cc(OC)c(OC)cc3CCN2C)cc1O (stereo not given),inactive,–
CN=C(N)NCCC[C@H](N)C(=O)O,inactive,–
CC(C)=CC(=O)O[C@@H]1Cc2cc3ccc(=O)oc3cc2OC1(C)C,inactive,–
CCNC(=O)Nc1ccc(-c2nc3c(c(N4CCOC[C@H]4C)n2)CCN(C2COC2)C3)cc1,1.93 µM (active),–
COc1c2ccoc2nc2c(OC)c(O[C@@H]3O[C@H](C)[C@@H](O)[C@@H](O)[C@H]3O)ccc12,inactive,–
N#CC(=C(O)c1ccc(Cl)cc1Cl)c1nc2cc(Cl)ccc2c(=O)[nH]1,inactive,–
NCC(O)C1CCCCCCC1 (stereo not given),inactive,–
CCCCCCCC/C=C/CCCOC(C)=O,inactive,–
C[C@@H]1NC(=O)N[C@@H]1CCCCCC(=O)O,inactive,–
COC1[C@@H](O[C@@H]2O[C@H](C)[C@@H](O[C@H]3C[C@@](C)(O)[C@H](OC(=O)CC(C)C)[C@H](C)O3)[C@H](N(C)C)[C@H]2O)[C@@H](CC=O)C[C@@H](C)[C@@H](O)/C=C/C=C/C[C@@H](C)OC(=O)C[C@H]1OC(C)=O (stereo not given in full),inactive,–
CC1=CCC(=C(C)C)CC1,inactive,–
CCc1cc(C(C)=NOCc2ccc(C3CCCCC3)c(C(F)(F)F)c2)ccc1CN1CC(C(=O)O)C1,inactive,–

SMILES,Potency,"activity change, negative = inhibition"
C=C[C@@H](C1=CC(=O)C(OC)=C(OC)C1=O)c1ccccc1,inactive,–
COc1ccc(C(=O)OC2CC[C@@]3(C)C4CCC5[C@]6(O)C[C@H](O)[C@@]7(O)C(CN8CC(C)CCC8[C@@]7(C)O)[C@]6(O)C[C@@]53O[C@]24O)cc1OC (stereo not given in full),inactive,–
O=C(O)C1=CO[C@@H](O[C@@H]2O[C@H](CO)[C@H](O)[C@H](O)[C@H]2O)[C@@H]2C(CO)=CC[C@H]12,inactive,–
SC1CCCC1,inactive,–
C[C@@H](O)CCC[C@H](O)/C=C/[C@@H]1[C@@H](C/C=C\CCCC(=O)O)[C@@H](O)C[C@H]1O,–,-12.1% [at 0.757 µM]
COc1cc(OC)cc(-c2ccc3ncc4ccc(=O)n(-c5ccc(N6CCNCC6)c(C(F)(F)F)c5)c4c3c2)c1,10.9 µM (active),–
CC(C)C(=O)OCCc1ccccc1,inactive,–
NC(C(=O)O)C1ON=C(Cl)C1O (stereo not given),inactive,–
COc1cc(CCc2ccccc2)c(C(=O)O)c(O)c1CC=C(C)C,inactive,–
CCC(C)(C)O,inactive,–
NC1=NCCCC1,inactive,–
COC1=CC(=O)[C@@]2([C@@H]1O)[C@@H](Cl)C[C@]13C(OC)=C(OC)C(=O)C[C@]21CCN3C,inactive,–
CCCCCCCC1CCC(=O)O1 (stereo not given),inactive,–
CN1C(=O)[C@@H]2C[C@@]3([C@@]45C[C@H]6C(=O)N(C)[C@@H](Cc7ccccc7)C(=O)N6[C@@H]4Nc4ccccc45)c4ccccc4N[C@H]3N2C(=O)[C@@H]1Cc1ccccc1,inactive,–
c1ccc2c3c([nH]c2c1)C1(CCCCC1)NCC3,inactive,–
C=CC(=O)CCCCC,inactive,–
CC12CCC(C1)C(C)(C)C2=O (stereo not given),inactive,–
C=CCc1ccc(O)c(-c2cc(CC=C)ccc2O)c1,inactive,–
C[C@@H]1CC2OC(=O)[C@@]3(C)C(=O)CC[C@@](C)(C23)[C@@]1(O)CCc1ccoc1 (stereo not given in full),inactive,–
C=C1CCC2[C@](C)(CO)C(O)CC[C@]2(C)C1CC=C1C(=O)OCC1O (stereo not given in full),inactive,–

# Assay: qHTS for Inhibitors of the Functional Ribonucleoprotein Complex (vRNP) of Lassa (LASV) Arenavirus: Viability assay - alamar blue signal for LASV Primary Screen (AID 1347083); note: nearly all actives have a fitted effect of over 80% in size
# Details: cell viability, alamar blue fluorescence (LASV minigenome counter-screen); series mostly up to 57.5 µM
SMILES,Potency,"activity change, negative = reduced viability"
COC(=O)C1=CO[C@@H](O[C@@H]2O[C@H](CO)[C@@H](O)[C@H](O)[C@H]2O)C2C1CC(O)O[C@H]2C (stereo not given in full),inactive,–
O=C1CC(c2ccc(O[C@@H]3OC(CO)[C@@H](O)C(O)C3O)cc2)Oc2cc(O)ccc21 (stereo not given in full),inactive,–
CC=C(C)C(=O)OC1CCN2CC=C(COC(=O)C(O)(C(C)OC)C(C)(C)O)C12 (stereo not given),inactive,–
O=c1c(O)c(-c2ccccc2O)oc2cc(O)cc(O)c12,inactive,–
CCN(CC)CCNC(=O)c1c(C)[nH]c(C=C2C(=O)Nc3ccc(F)cc32)c1C,7.89 µM (active),–
CSCC[C@@H](N)C(=O)O,inactive,–
COc1c2c(c(OC)c3c1c(=O)c1ccccc1n3C)OCO2,inactive,–
CO[C@H]1C[C@H](O[C@H]2[C@H](C)O[C@@H](O[C@@H]3/C(C)=C/C[C@@H]4C[C@@H](C[C@]5(C=C[C@H](C)[C@@H](C6CCCCC6)O5)O4)OC(=O)[C@@H]4C=C(C)[C@@H](O)[C@H]5OC/C(=C\C=C\[C@@H]3C)[C@]54O)C[C@@H]2OC)O[C@@H](C)[C@@H]1O,inactive,–
COc1ccc(CC2c3cc(OC)c(OC)cc3CCN2C)cc1O (stereo not given),inactive,–
CN=C(N)NCCC[C@H](N)C(=O)O,inactive,–
CC(C)=CC(=O)O[C@@H]1Cc2cc3ccc(=O)oc3cc2OC1(C)C,inactive,–
CCNC(=O)Nc1ccc(-c2nc3c(c(N4CCOC[C@H]4C)n2)CCN(C2COC2)C3)cc1,1.37 µM (active),–
COc1c2ccoc2nc2c(OC)c(O[C@@H]3O[C@H](C)[C@@H](O)[C@@H](O)[C@H]3O)ccc12,inactive,–
N#CC(=C(O)c1ccc(Cl)cc1Cl)c1nc2cc(Cl)ccc2c(=O)[nH]1,inactive,–
NCC(O)C1CCCCCCC1 (stereo not given),inactive,–
CCCCCCCC/C=C/CCCOC(C)=O,inactive,–
C[C@@H]1NC(=O)N[C@@H]1CCCCCC(=O)O,inactive,–
COC1[C@@H](O[C@@H]2O[C@H](C)[C@@H](O[C@H]3C[C@@](C)(O)[C@H](OC(=O)CC(C)C)[C@H](C)O3)[C@H](N(C)C)[C@H]2O)[C@@H](CC=O)C[C@@H](C)[C@@H](O)/C=C/C=C/C[C@@H](C)OC(=O)C[C@H]1OC(C)=O (stereo not given in full),inactive,–
CC1=CCC(=C(C)C)CC1,inactive,–
CCc1cc(C(C)=NOCc2ccc(C3CCCCC3)c(C(F)(F)F)c2)ccc1CN1CC(C(=O)O)C1,inactive,–

SMILES,Potency,"activity change, negative = reduced viability"
C=C[C@@H](C1=CC(=O)C(OC)=C(OC)C1=O)c1ccccc1,inactive,–
COc1ccc(C(=O)OC2CC[C@@]3(C)C4CCC5[C@]6(O)C[C@H](O)[C@@]7(O)C(CN8CC(C)CCC8[C@@]7(C)O)[C@]6(O)C[C@@]53O[C@]24O)cc1OC (stereo not given in full),inactive,–
O=C(O)C1=CO[C@@H](O[C@@H]2O[C@H](CO)[C@H](O)[C@H](O)[C@H]2O)[C@@H]2C(CO)=CC[C@H]12,inactive,–
SC1CCCC1,inactive,–
C[C@@H](O)CCC[C@H](O)/C=C/[C@@H]1[C@@H](C/C=C\CCCC(=O)O)[C@@H](O)C[C@H]1O,–,-24.9% [at 0.757 µM]
COc1cc(OC)cc(-c2ccc3ncc4ccc(=O)n(-c5ccc(N6CCNCC6)c(C(F)(F)F)c5)c4c3c2)c1,6.85 µM (active),–
CC(C)C(=O)OCCc1ccccc1,inactive,–
NC(C(=O)O)C1ON=C(Cl)C1O (stereo not given),inactive,–
COc1cc(CCc2ccccc2)c(C(=O)O)c(O)c1CC=C(C)C,inactive,–
CCC(C)(C)O,inactive,–
NC1=NCCCC1,inactive,–
COC1=CC(=O)[C@@]2([C@@H]1O)[C@@H](Cl)C[C@]13C(OC)=C(OC)C(=O)C[C@]21CCN3C,inactive,–
CCCCCCCC1CCC(=O)O1 (stereo not given),inactive,–
CN1C(=O)[C@@H]2C[C@@]3([C@@]45C[C@H]6C(=O)N(C)[C@@H](Cc7ccccc7)C(=O)N6[C@@H]4Nc4ccccc45)c4ccccc4N[C@H]3N2C(=O)[C@@H]1Cc1ccccc1,inactive,–
c1ccc2c3c([nH]c2c1)C1(CCCCC1)NCC3,inactive,–
C=CC(=O)CCCCC,inactive,–
CC12CCC(C1)C(C)(C)C2=O (stereo not given),inactive,–
C=CCc1ccc(O)c(-c2cc(CC=C)ccc2O)c1,inactive,–
C[C@@H]1CC2OC(=O)[C@@]3(C)C(=O)CC[C@@](C)(C23)[C@@]1(O)CCc1ccoc1 (stereo not given in full),inactive,–
C=C1CCC2[C@](C)(CO)C(O)CC[C@]2(C)C1CC=C1C(=O)OCC1O (stereo not given in full),inactive,–
